biological target: T1, RELB subunit;p52 subunit (Homo sapiens;Homo sapiens, UniProt Q01201;Q00653 120-401;4-332); test: protein binding microarray; high values mean tight binding; conditions: dsDNA, one strand shown
T1 sequence 1: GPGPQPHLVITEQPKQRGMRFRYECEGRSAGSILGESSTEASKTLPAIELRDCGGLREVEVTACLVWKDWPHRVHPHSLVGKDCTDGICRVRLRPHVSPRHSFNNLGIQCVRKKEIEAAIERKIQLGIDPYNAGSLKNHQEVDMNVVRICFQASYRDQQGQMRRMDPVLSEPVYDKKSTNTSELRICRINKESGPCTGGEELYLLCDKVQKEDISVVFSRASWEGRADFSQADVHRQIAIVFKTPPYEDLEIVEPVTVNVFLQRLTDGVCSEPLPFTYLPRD
T1 sequence 2: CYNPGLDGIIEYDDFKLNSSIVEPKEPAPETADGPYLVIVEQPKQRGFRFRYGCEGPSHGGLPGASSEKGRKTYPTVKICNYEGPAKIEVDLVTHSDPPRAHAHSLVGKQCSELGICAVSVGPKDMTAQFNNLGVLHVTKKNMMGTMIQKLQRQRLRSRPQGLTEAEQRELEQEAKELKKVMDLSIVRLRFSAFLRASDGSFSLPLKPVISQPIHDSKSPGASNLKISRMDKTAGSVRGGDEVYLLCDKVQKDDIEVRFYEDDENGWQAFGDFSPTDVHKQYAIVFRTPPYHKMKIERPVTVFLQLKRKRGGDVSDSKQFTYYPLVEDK

Sequence | binding signal
AAGAAAGCCCT | -0.728 z-score
AGGATCTCCCC | 0.999 z-score
CGATGTACCCC | 0.491 z-score
AGATATCTCCT | -1.06 z-score
GGGAACGCCCT | 0.214 z-score
AGGATAGCCCT | -0.772 z-score
AAGTTATCCCC | 1.11 z-score
AGAAGGCCCCT | 0.0992 z-score
CGAAAGTTCCT | -0.709 z-score
CGGTTATCCCT | 0.321 z-score
AGAAAACTCCC | 0.74 z-score
GAAAGTGCCCC | 0.479 z-score
AGGTTTATCCT | -0.798 z-score
GAAGAATCCCC | 1.85 z-score
AAGTATGCCCC | 0.2 z-score
GAGTAATTCCT | -0.87 z-score
CAAAGTTTCCT | -0.489 z-score
AAATACACCCC | 0.566 z-score
AAGAATGTCCC | 0.54 z-score

Sequence | binding signal
AAATGCTTCCC | -0.535 z-score
AAGATGCCCCC | 1.17 z-score
GAGGTTGCCCT | -0.624 z-score
CGAAGACTCCC | -0.747 z-score
GGATGCATCCC | -0.821 z-score
GAATGCCTCCT | -1.25 z-score
AAGTACATCCC | -0.549 z-score
CAGTGACCCCT | -0.116 z-score
GAGGGCTCCCC | -0.218 z-score
GAGTGTGCCCT | -0.867 z-score
AGAATGCTCCC | -0.823 z-score
CGATGTCTCCT | -0.858 z-score
CGATGGGCCCT | -0.85 z-score
CAAGGTTCCCC | 1.58 z-score
CAGAAGATCCT | -1.12 z-score
GAAATGACCCT | -0.38 z-score
AGGTACGCCCC | 0.441 z-score
GGATAATCCCC | 1.9 z-score
CGGGGACCCCT | 0.906 z-score

biological target: C-Rel subunit;p50 subunit (Homo sapiens;Homo sapiens, UniProt Q04864;P19838 1-285;7-356); test: as above; conditions: dsDNA, one strand shown
Sequence (Q04864 1-285, chain 1 of 2): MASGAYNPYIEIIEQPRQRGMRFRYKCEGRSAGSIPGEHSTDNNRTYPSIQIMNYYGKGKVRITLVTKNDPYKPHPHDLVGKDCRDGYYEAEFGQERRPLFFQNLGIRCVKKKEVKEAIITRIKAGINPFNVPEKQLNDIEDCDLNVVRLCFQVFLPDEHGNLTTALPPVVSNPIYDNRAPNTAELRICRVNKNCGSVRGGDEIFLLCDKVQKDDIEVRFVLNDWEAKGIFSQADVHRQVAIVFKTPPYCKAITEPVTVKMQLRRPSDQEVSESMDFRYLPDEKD
Sequence (P19838 7-356, chain 2 of 2): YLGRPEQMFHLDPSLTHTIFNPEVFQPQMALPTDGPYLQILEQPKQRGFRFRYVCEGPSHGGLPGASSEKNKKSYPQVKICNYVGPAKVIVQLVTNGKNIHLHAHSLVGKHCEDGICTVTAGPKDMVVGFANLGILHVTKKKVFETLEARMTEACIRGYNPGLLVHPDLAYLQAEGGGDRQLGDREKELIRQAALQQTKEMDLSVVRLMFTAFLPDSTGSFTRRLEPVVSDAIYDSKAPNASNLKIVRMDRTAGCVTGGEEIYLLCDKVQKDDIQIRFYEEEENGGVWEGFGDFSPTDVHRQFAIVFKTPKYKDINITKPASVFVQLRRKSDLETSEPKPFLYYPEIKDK

Sequence | binding signal
AAGAAAGCCCT | -0.563 z-score
AGGATCTCCCC | 0.853 z-score
CGATGTACCCC | 0.113 z-score
AGATATCTCCT | -1.37 z-score
GGGAACGCCCT | 0.154 z-score
AGGATAGCCCT | -0.982 z-score
AAGTTATCCCC | 1.16 z-score
AGAAGGCCCCT | -0.139 z-score
CGAAAGTTCCT | -0.537 z-score
CGGTTATCCCT | 0.223 z-score
AGAAAACTCCC | 0.654 z-score
GAAAGTGCCCC | 0.607 z-score
AGGTTTATCCT | -1.17 z-score
GAAGAATCCCC | 1.56 z-score
AAGTATGCCCC | 0.628 z-score
GAGTAATTCCT | -0.18 z-score
CAAAGTTTCCT | -0.0288 z-score
AAATACACCCC | 0.342 z-score
AAGAATGTCCC | 0.518 z-score
